This is a sample that favours compounds with a hit; in the whole collection about 2.8% have one here.
Peg3 promoter: Peg3 promoter activity inhibition; HeLa PEG-Prom luciferase reporter, luminescence, overnight; inhibition, % at 20 µM; hit rate 1.7% among 360,000; AID 588405;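 active = inhibition of at least 50% at 20 µM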
HIF-2a inh: blocks HIF-2a reporter activity | inhibition, % at 18.8 µM | 786-0 RCC cells HIF-2a reporter, luciferase luminescence, overnight | hit rate 0.72% among 360,000 | AID 624352;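 active = inhibition of the luminescence signal of 40% or more relative to plate controls, in a single-dose primary screen at 18.75 µM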
LMP1 NFkB inh: inhibitors of Epstein-Barr LMP1-induced NF-kappaB reporter; LMP1-induced NF-kappaB luciferase reporter cells, luminescence; inhibition, % at 12.5 µM; hit rate 0.69% among 350,000; AID 504558; in the data active = inhibition above about 41%
PAX8 reporter: inhibitors of PAX8 transcriptional activity in RMG-I cells; inhibition, % at 12.6 µM; RMG-I TPO-luciferase reporter, SteadyGlo, 24 h; hit rate 1.2% among 360,000;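 active = mean replicate inhibition at least 60% with every replicate also reaching 60%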;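 note: luciferase light reporting Pax8 driven TPO promoter activity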
Shn3 inh set2: reduces Shn3 3'UTR luciferase signal in osteoblasts; Clone20 osteoblast Shn3 3'UTR firefly luciferase, 24 h; inhibition, % at 12.5 µM; hit rate 0.52% among 360,000;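 active = mean inhibition of at least 75% with every replicate also reaching 75%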
MITF TRPM1 inh: MITF TRPM1 promoter inhibition in SK-MEL-5 cells; SK-MEL-5 TRPM1 promoter luciferase, 24 h; inhibition, % at 12.5 µM; hit rate 0.83% among 330,000;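 active = mean inhibition across replicates of 60% or more, whatever share of single replicates reaches that level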
Of the large screens only hits and unclear results are named; the others gave an inactive call.

O=C(Nc1ccc(NC(=O)c2ccc3c(c2)OCCO3)cc1)c1ccccc1	Peg3 promoter 100
C[C@@H]1CCCCO[C@@H](CN(C)C(=O)c2ccccc2)[C@@H](C)CN([C@H](C)CO)C(=O)c2cc(NC(=O)c3ccncc3)ccc2O1	none (no result: Peg3 promoter, HIF-2a inh, LMP1 NFkB inh, Shn3 inh set2, MITF TRPM1 inh)
CN1C/C(=C/c2ccsc2)C(=O)/C(=C/c2ccsc2)C1	HIF-2a inh 46.8, MITF TRPM1 inh 86.6
CC(C)N=c1scc(-c2cccs2)n1/N=C/c1ccc(O)c(O)c1O	Shn3 inh set2 88.4
COCCn1ccc2c(OCC(=O)Nc3cc(OC)ccc3OC)cccc2c1=O	Peg3 promoter 52
O=C(Nc1cc(C(=O)N2CCCC2)ccc1N1CCCC1)c1ccccc1F	LMP1 NFkB inh 51 (no result: PAX8 reporter)
Cc1noc(C)c1NC(=O)Nc1ccc2c(c1)C(=O)N([C@H](C)CO)C[C@H](C)[C@H](CN(C)C(=O)Nc1cccc3ccccc13)OCCCC[C@@H](C)O2	none (no result: Peg3 promoter, HIF-2a inh, LMP1 NFkB inh, Shn3 inh set2, MITF TRPM1 inh)
C[C@@H]1CN([C@@H](C)CO)C(=O)Cc2cc(NC(=O)NC3CCCCC3)ccc2O[C@@H]1CN(C)C(=O)Nc1ccc(F)cc1	none (no result: Peg3 promoter, HIF-2a inh, LMP1 NFkB inh, Shn3 inh set2, MITF TRPM1 inh)
Cc1ccc(C(C[N+](=O)[O-])c2c(-c3ccccc3O)[nH][nH]c2=O)cc1 (centres undefined)	Peg3 promoter 96
C[C@@H]1CCCCO[C@H](CN(C)Cc2ccc3c(c2)OCO3)[C@@H](C)CN([C@@H](C)CO)C(=O)c2cc(NS(=O)(=O)c3ccc(Cl)cc3)ccc2O1	PAX8 reporter 114 (no result: Peg3 promoter, HIF-2a inh, LMP1 NFkB inh, Shn3 inh set2, MITF TRPM1 inh)
Cc1noc(C)c1NC(=O)Nc1cccc2c1O[C@H](CN(C)Cc1ccc(Cl)c(Cl)c1)[C@@H](C)CN([C@H](C)CO)C2=O	none (no result: Peg3 promoter, HIF-2a inh, LMP1 NFkB inh, Shn3 inh set2, MITF TRPM1 inh)
CCN(C(=O)COC(=O)/C=C/c1cccc(Br)c1)C1CCS(=O)(=O)C1 (centres undefined)	none
C[C@H]1CCC[C@]2(C)C[C@H]3OC(=O)C(CN4CCCCCC4)[C@H]3C=C12 (some centres undefined)	PAX8 reporter inconclusive, MITF TRPM1 inh 78
CCOc1cc(/C=C2\CN(C)C/C(=C\c3ccc(O)c(OCC)c3)C2=O)ccc1O	Peg3 promoter 102.8, HIF-2a inh 91.6, Shn3 inh set2 96.1, MITF TRPM1 inh 102.5
COc1ccc(-c2cn(-c3ccc(Br)cc3)c3[n+]2CCS3)cc1	PAX8 reporter 65
O=C(Nc1cccc(NC(=O)c2ccc([N+](=O)[O-])o2)c1)c1ccco1	Peg3 promoter 57, PAX8 reporter 92, MITF TRPM1 inh 64
C[C@@H]1CN([C@@H](C)CO)C(=O)c2cc(N(C)C)ccc2O[C@H]1CN(C)CC1CCCCC1	none (no result: Peg3 promoter, HIF-2a inh, LMP1 NFkB inh, Shn3 inh set2, MITF TRPM1 inh)
O=C(C[C@@H]1CC[C@H](NC(=O)Cc2cccnc2)[C@H](CO)O1)NCc1ccc2c(c1)OCO2	none (no result: Peg3 promoter, HIF-2a inh, LMP1 NFkB inh, Shn3 inh set2, MITF TRPM1 inh)
CNC[C@@H]1Oc2cc(-c3cccnc3)ccc2S(=O)(=O)N([C@H](C)CO)C[C@H]1C	none (no result: Peg3 promoter, HIF-2a inh, LMP1 NFkB inh, Shn3 inh set2, MITF TRPM1 inh)
COc1ccc(F)cc1-c1cc(NC=O)c2ncc(-c3cccc(C(=O)N(C)C)c3)n2c1	PAX8 reporter 67.6 (no result: LMP1 NFkB inh, MITF TRPM1 inh)
O=C1c2cc([N+](=O)[O-])ccc2-c2cc(Cl)c(NC(=O)C(F)(F)F)cc21	none (no result: PAX8 reporter)
CCCNC(=O)C[C@@H]1CC[C@@H]2[C@@H](COc3ccc(NC(=O)Cc4ccccc4)cc3C(=O)N2C)O1	none (no result: Peg3 promoter, HIF-2a inh, LMP1 NFkB inh, Shn3 inh set2, MITF TRPM1 inh)
COc1ccc(/C=C2\Sc3ccc(C(=O)N4CCN(Cc5ccccc5)CC4)cc3N(C)C2=O)cc1OC	PAX8 reporter 77.2
C/C(=N\NC(=O)c1cc(C)[nH]n1)c1cccs1	none
CC(=O)Nc1nc2cc3c(cc2s1)OCCO3	none (no result: MITF TRPM1 inh)
Cc1noc(C)c1NC(=O)N(C)C[C@H]1Oc2ncc(/C=C/c3ccccc3)cc2C(=O)N([C@H](C)CO)C[C@@H]1C	none (no result: Peg3 promoter, HIF-2a inh, LMP1 NFkB inh, Shn3 inh set2, MITF TRPM1 inh)
CCOC(=O)C1CCN(C(=O)c2ccc3c(c2)NC(=O)/C(=C\c2cccc(C)c2)S3)CC1	none
Nc1c(N2CCCC2)cc(Cl)c2nonc12	MITF TRPM1 inh 74 (no result: PAX8 reporter)
CCNC(=O)C[C@@H]1CC[C@@H]2[C@H](COc3ccc(NC(=O)Nc4cccc(F)c4)cc3C(=O)N2C)O1	none (no result: Peg3 promoter, HIF-2a inh, LMP1 NFkB inh, Shn3 inh set2, MITF TRPM1 inh)
CC(C)(C)OC(=O)NCCCC[C@H](NC(=O)c1[nH]cnc1C(=O)Nc1ccc(Cl)cc1)C(=O)OC(C)(C)C	Peg3 promoter 63 (no result: PAX8 reporter)
O=C(CSc1nnc(NC(=O)c2ccc3c(c2)OCO3)s1)NCc1ccco1	LMP1 NFkB inh 47.8
C[C@H](CO)N1C[C@H](C)[C@@H](CN(C)C)Oc2ccc(NC(=O)C3CCCCC3)cc2CC1=O	none (no result: Peg3 promoter, HIF-2a inh, LMP1 NFkB inh, Shn3 inh set2, MITF TRPM1 inh)

Source: PubChem
